AF4-AF9 inh: blocks AF4 peptide binding to human AF9; P42568; AlphaScreen, biotin-AF4 peptide binding to FLAG-AF9; inhibition, % at 10 µM; hit rate 0.47% among 350,000; AID 651704;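 active = every replicate reaching a set inhibition limit, whatever the replicate mean, cut at about 25% in these data; inconclusive = mean inhibition reaches that limit but some replicates miss it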
Target sequence (P42568 whole entry, looked up): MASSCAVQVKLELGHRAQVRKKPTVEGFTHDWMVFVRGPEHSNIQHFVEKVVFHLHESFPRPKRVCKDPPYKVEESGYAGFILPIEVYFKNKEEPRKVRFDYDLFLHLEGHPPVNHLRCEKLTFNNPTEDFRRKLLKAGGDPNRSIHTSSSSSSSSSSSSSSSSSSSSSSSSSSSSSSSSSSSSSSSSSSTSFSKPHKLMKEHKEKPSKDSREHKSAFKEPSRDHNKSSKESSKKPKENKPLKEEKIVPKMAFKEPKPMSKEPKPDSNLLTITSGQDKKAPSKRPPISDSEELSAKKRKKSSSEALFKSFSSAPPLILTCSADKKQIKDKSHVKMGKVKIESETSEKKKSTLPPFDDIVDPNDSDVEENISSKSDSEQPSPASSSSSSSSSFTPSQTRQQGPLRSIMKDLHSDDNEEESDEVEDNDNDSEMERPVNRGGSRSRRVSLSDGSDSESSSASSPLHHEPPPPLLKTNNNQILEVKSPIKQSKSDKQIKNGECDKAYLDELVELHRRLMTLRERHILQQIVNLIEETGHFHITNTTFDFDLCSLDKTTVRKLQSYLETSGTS
FGF22 binding: binders of recombinant human FGF22 by thermal shift | Q9HCT0 | SYPRO orange fluorescence; percent of sucrose octasulfate shift, DMSO zero | activity (Tm shift, normalised), % at 9.99 µM | hit rate 1.5% among 340,000 | AID 651658;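 active = mean Tm shift, scaled 0 neutral to 100 positive control, at about 1.3% or above, every replicate too, limit read from the data; inconclusive = no clear call, values can overlap the other calls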
MITF TRPM1 HTS: activators of MITF-driven TRPM1 promoter activity in SK-MEL-5 cells | SK-MEL-5 TRPM1-promoter luciferase, 24 h; % of positive control, neutral wells = 0 | activation, % at 12.5 µM | hit rate 0.75% among 300,000;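 active = mean activation of at least 80% with every replicate also reaching 80%; inconclusive = mean reaches 80% but some replicate falls short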
esBAF inh: blocks esBAF chromatin remodeling in mouse ES cells; Bmi1-luciferase knock-in reporter, 24 h; 100% = twice the neutral-well signal; reporter increase, % at 12.5 µM; hit rate 2% among 350,000; AID 602393; in the data active = activation above about 40%; inconclusive = no clear call, values can overlap the other calls;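 also: a rise in the Bmi1 reporter signal indicates esBAF inhibition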
SMARCA2 act: SMARCA2 function activation, primary screen; MG213 cells, MMTV-luciferase reporter, dexamethasone, overnight; activation, % at 9.1 µM; AID 652017; hit rate 1% among 370,000; in the data active = activation above about 7.8%
Wnt act: Wnt/beta-catenin pathway activation | hit rate 1.2% among 300,000 | activation, % at 9.35 µM | Wnt/beta-catenin reporter cell assay, activator, plate reader | AID 743398; in the data active = activation above about 30%, passing the limit was not always enough; inconclusive = no clear call, values can overlap the other calls
Numbers stand for hits; i = inactive; ? = inconclusive; nt = no result shown. This is a sample that favours compounds with a hit; in the whole collection about 4.3% have one here.

SMILES	AF4-AF9 inh	FGF22 binding	MITF TRPM1 HTS	esBAF inh	SMARCA2 act	Wnt act
C[C@@H]1CCCCO[C@@H](CN(C)C(=O)Nc2ccccc2)[C@H](C)CN([C@@H](C)CO)C(=O)c2cc(NS(=O)(=O)c3cn(C)cn3)ccc2O1	i	i	nt	i	nt	nt
COc1ccccc1C(=O)CSc1nccn1C	i	i	i	i	i	i
S=C(Nc1ccc2nsnc2c1)NC1CCCCC1	i	i	i	nt	i	i
CCC(C)NC(=O)c1cc2cc3ccc(OC)cc3nc2o1 (stereo unspecified)	i	i	88.8	55.5	i	i
COc1ccc(S(=O)(=O)N2CCN(C(=O)COc3ccccc3)CC2)cc1	i	43.2	i	nt	i	i
CCOc1cc(C2Nc3ccccc3C(=O)N2c2ccccc2)c(Br)cc1OCC(=O)O (stereo unspecified)	nt	nt	i	nt	i	nt
COc1nc(C)ccc1-c1noc(-c2ccncc2)n1	nt	nt	97.0	i	i	i
CCCc1noc(-c2ccc(-c3ccccc3)cc2)n1	nt	nt	nt	i	i	39.4
COc1ccc(-c2n(CC(=O)OC3CC(C)CCC3C(C)C)c3ccccc3[n+]2C)cc1 (stereo unspecified)	i	44.0	i	nt	i	i
Cc1ccc(-c2csc(NC(=O)N3CCOCC3)n2)cc1	i	i	i	83	i	i
Cc1ccc(C(=O)Nc2ccc3c(c2)CCC3)cc1	i	i	i	i	i	i
Cn1c(CSc2ccccc2)c(C#N)c2ccccc21	nt	nt	i	63	i	nt
COc1ccc(C(O)c2ncc(C(F)(F)F)cc2Cl)cc1 (stereo unspecified)	i	i	i	i	i	i
CSc1ccccc1C(=O)C1CCCN(C(=O)c2csnn2)C1 (stereo unspecified)	i	43	i	i	i	i
C[C@H](CO)N1C[C@H](C)[C@H](CN(C)C)Oc2ccc(N(C)C)cc2CC1=O	i	i	nt	i	nt	nt
CCOC(=O)c1nn(C)c2[nH]c(=O)n(C)c(=O)c12	i	44	i	i	i	i
COc1ccc(CN(C)C[C@@H]2Oc3ccc(NS(=O)(=O)c4cccs4)cc3CC(=O)N([C@H](C)CO)C[C@@H]2C)cc1	i	i	nt	i	nt	nt
C/C(Cn1cnc([N+](=O)[O-])n1)=N\NC(=O)c1ccc(F)cc1	nt	nt	i	i	i	i
Cc1cc(N2CCN(c3ncccn3)CC2)nc2c(C)cccc12	41.1	i	i	i	i	i
C[C@@H]1CN([C@@H](C)CO)C(=O)Cc2cc(NC(=O)Nc3ccc(C(F)(F)F)cc3)ccc2O[C@@H]1CN(C)Cc1ccncc1	i	i	nt	i	nt	nt
COCc1nc2ccccc2n1Cc1ccc(Br)cc1	nt	nt	i	50	i	nt
O[C@@H]1COC(Nc2ccc(N=Nc3ccccc3)cc2)C[C@@H]1O (stereo partly specified)	i	i	nt	nt	i	46
CC(C)CN=CC1=C(O)c2ccccc2C1=O	i	i	nt	nt	i	i
Cc1ccc(O)c(N=Cc2sc3ccccc3c2Cl)c1	i	i	i	i	i	i
COCC#Cc1cnc2c(c1)C(=O)N([C@@H](C)CO)C[C@H](C)[C@@H](CN(C)C(=O)Nc1c(C)noc1C)O2	i	i	nt	i	nt	nt
SMILES	AF4-AF9 inh	FGF22 binding	MITF TRPM1 HTS	esBAF inh	SMARCA2 act	Wnt act
C[C@H](CO)N1C[C@H](C)[C@H](CN(C)C(=O)Nc2ccccc2)Oc2ccc(NC(=O)CCC(F)(F)F)cc2C1=O	i	i	nt	i	nt	nt
COc1ccc(-c2ccc(C(=O)Nc3ccc4c(c3)OCO4)c3occc23)c(C)c1	i	i	nt	59.2	i	i
C[C@@H]1CN([C@@H](C)CO)C(=O)c2cccc(NC(=O)C3CCCCC3)c2O[C@@H]1CN(C)C(=O)Nc1cccc2ccccc12	i	i	nt	i	nt	nt
Cc1nc(OCc2c(C)noc2C)c2ccccc2n1	i	43.3	i	nt	i	i
C[C@H](O)[C@@H]1C(=O)N2CCc3ccc(N4CCN(C)CC4)cc3[C@@H]2C[C@@H]1N(C)C(=O)NC1CCCCC1	i	i	i	i	7.9	i
CC(=O)CC1c2cc(F)ccc2C=C(c2ccsc2)N1c1ccc(C#Cc2cncn2C)cc1 (stereo unspecified)	i	1.8	nt	nt	i	i
O=C(O)c1ccc(-c2nnc(-c3cccc(Br)c3)o2)cc1	i	i	i	71.3	i	i
C/C(=N\NC(=O)c1ccc([N+](=O)[O-])cc1)c1cccc([N+](=O)[O-])c1	i	i	i	nt	i	i
CN(C)/C=N/c1sc2c(c1C#N)CCCC2	i	i	i	i	i	i

Compound activity (PubChem BioAssay)
